KB-3-1 tox – kills parental KB-3-1 adenocarcinoma cells; KB-3-1 viability, CellTiter-Glo ATP luminescence, 72 h; Potency, µM (highest dose often 46.1 µM), hits mostly cytotoxic; actives 1.4% (n = 400,000); AID 1347075; also: nearly all actives have a fitted effect of over 60% in size
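Using CellTiter-Glo luminescence, growth of non-resistant KB-3-1 adenocarcinoma cells is assessed 72 h after pin-tool compound addition at 37 °C. Normalized responses across the concentration series yield fitted curves.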
HT1080 IDH1KD tx – toxicity to HT-1080 IDH1 knockdown cells (counter line); HT-1080 IDH1 knockdown viability, ATP luminescence, 48 h; Potency, µM (doses to about 46.1 µM), hits mostly cytotoxic; actives 2% (n = 360,000); AID 686971
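Viability of IDH1-knockdown HT-1080 fibrosarcoma cells was assessed by CellTiter-Glo after 48 h at 37 °C with titrated compound; concentration-effect curves were classified by fit quality and response size.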
SW480 rereplic – induces DNA re-replication in SW480 colon adenocarcinoma cells; SW480 DNA re-replication, Hoechst DNA content imaging, 48 h; Potency, µM (titrated, usually from 46.1 µM), most hits filed as activators; actives 1.8% (n = 340,000); AID 624297; also: nearly all actives have a fitted effect of over 55% in size
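Image-based read-out: total Hoechst fluorescence of nuclei (405 nm excitation, 500-530 nm emission), with hits raising the fraction of high-intensity nuclei. SW480 colon cells incubated 48 hr with compounds at 37 C.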
KB-V1 cytotox – kills drug-selected multidrug resistant KB-V1 cells | KB-V1 MDR cells viability, CellTiter-Glo, 72 h | Potency, µM (top dose mostly 46.1 µM), hits mostly cytotoxic | actives 3.4% (n = 400,000) | AID 1347076; also: nearly all actives have a fitted effect of over 60% in size
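Cytotoxicity toward P-gp-expressing KB-V1 cells was determined as loss of CellTiter-Glo luminescence after 72 h at 37 degrees C. Compounds were tested in quantitative HTS format across a concentration range, with curves fitted to normalized data.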
HT1080NT lethal – kills 2HG-producing HT-1080-NT fibrosarcoma cells; HT-1080-NT fibrosarcoma viability, CellTiter-Glo ATP luminescence, 48 h; actives 1.6% (n = 360,000); AID 686970; Potency, µM (highest dose often 46.1 µM), actives largely listed as cytotoxic;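 also: NT is the 2HG producing partner of a matched IDH1 knockdown line; nearly all actives have a fitted effect of over 55% in size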
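Viability by CellTiter-Glo luminescence after 48 h compound exposure at 37C of HT-1080-NT cells (750/well, RPMI, 5% FBS). % activity scaled between DMSO wells and medium-only wells, then curve-fitted and categorized by curve class.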
MCF10A rerep – DNA re-replication induction in MCF 10a cells. MCF 10A DNA re-replication, Hoechst nuclear intensity, 48 h. actives 2.9% (n = 350,000). Potency, µM (titrated, usually from 46.1 µM), most hits filed as activators; also: nearly all actives have a fitted effect of over 50% in size
Of the large screens only hits and unclear results are named; the others gave an inactive call. Sampled rows, rich in hits. Any-hit rate of the full collection: about 7.9%. Calls follow the shape of the dose curve; as a rule, active = well fitted curve in the direction sought with a large enough effect; inconclusive = small, poorly fitted or top-dose-only effect, or another doubt; inactive = no such curve, though single readings can be large; an effect the other way counts as inactive or inconclusive.

O=C(COC(=O)c1ccc(Br)o1)Nc1ccc(Br)cc1	none
COC(=O)NCCOc1nc(N(C)C)nc(N(C)C)n1	none
Cc1cccc(Nc2nc(N)nc(CCl)n2)c1	KB-3-1 tox inconclusive, HT1080 IDH1KD tx inconclusive, SW480 rereplic inconclusive, HT1080NT lethal 3.7µM, MCF10A rerep inconclusive
C[C@H](CO)N1C[C@H](C)[C@@H](CN(C)C(=O)Nc2ccccc2)Oc2c(NS(=O)(=O)c3cn(C)cn3)cccc2C1=O	MCF10A rerep inconclusive
COc1cc(NC(=O)CCC2CCCC2)cc(-n2cnnn2)c1	KB-V1 cytotox 20.6µM
COc1cccc(C=NNC(=O)c2ccncc2)c1O	KB-3-1 tox 21µM, HT1080 IDH1KD tx 1.5µM, SW480 rereplic inconclusive, HT1080NT lethal inconclusive, MCF10A rerep inconclusive
COc1ccc(C(=O)N2CCN(Cc3cc(OC)ccc3OC)CC2)cc1	none
CC(C)(C)C(=O)N1CCN(c2ncnc3scc(-c4ccccc4)c23)CC1	KB-3-1 tox inconclusive, HT1080 IDH1KD tx inconclusive, KB-V1 cytotox 15µM
COc1ccc(OC)c(N(CC(=O)NCCSc2ccccc2)S(C)(=O)=O)c1	KB-V1 cytotox 23.1µM
Nn1c(N2CCCCC2)nc2ccccc21	none
O=C(O)CSCC(=O)Nc1cccc2ccccc12	SW480 rereplic inconclusive
O=C1/C(=C\c2ccc(Br)o2)SC(=Nc2ccccc2)N1c1ccccc1	KB-V1 cytotox 9.2µM
Cc1ccc(S(=O)(=O)N2CC(O)CC2C(=O)NCc2ccc3c(c2)OCO3)cc1 (centres undefined)	none
COc1ccc(O)c(/C=N/Nc2nc(Nc3ccccc3)nc(-n3nc(C)cc3C)n2)c1	KB-3-1 tox 15µM, HT1080 IDH1KD tx 16µM, SW480 rereplic inconclusive, KB-V1 cytotox inconclusive, HT1080NT lethal inconclusive, MCF10A rerep inconclusive
O=C(c1ccncc1)N1CCCC(N2CCN(c3ccc(F)cc3)CC2)C1 (centres undefined)	KB-V1 cytotox inconclusive
COc1ccc(NCC(=O)N/N=C/c2c(C)nn(Cc3ccccc3)c2Cl)cc1	KB-V1 cytotox 12µM
O=C(NCc1ccncc1)c1cccc(S(=O)(=O)NCc2ccccc2)c1	KB-V1 cytotox inconclusive
CC(C)CC(N)c1csc(NC(=O)NCCc2ccccc2)n1 (centres undefined)	HT1080 IDH1KD tx inconclusive, HT1080NT lethal inconclusive (no result: SW480 rereplic, MCF10A rerep)
CC(C)C1(C)NC(c2ccc3c(c2)OCO3)=CC(c2ccccc2O)N1 (centres undefined)	none (no result: HT1080 IDH1KD tx, SW480 rereplic, HT1080NT lethal, MCF10A rerep)
NS(=O)(=O)c1ccc(N2N=C(c3ccccc3)CC2c2cccc(Br)c2)cc1 (centres undefined)	SW480 rereplic 23µM, KB-V1 cytotox inconclusive, MCF10A rerep 5.2µM
Cc1ccc(CSc2nnc(SCC(=O)N/N=C/c3c(C)nn(-c4ccccc4)c3C)s2)cc1	none
CCCCCCSc1cccc(-c2nc3ccc(C)cn3c2NCc2ccccc2)c1	HT1080NT lethal inconclusive, MCF10A rerep inconclusive
N[C@@H](Cc1ccccc1)c1nnc(SCc2ccccc2Cl)o1	none
Fc1ccc(Nc2nc(NCc3ccco3)c3ccccc3n2)cc1	KB-3-1 tox inconclusive, SW480 rereplic inconclusive, KB-V1 cytotox 18µM, HT1080NT lethal inconclusive, MCF10A rerep inconclusive
Cn1c(Cc2ccccc2)nnc1SCC(=O)N1CCCCC1	none
Nn1c(Nc2ccccc2)nc2sc3c(c2c1=O)CCC3	KB-3-1 tox inconclusive, HT1080 IDH1KD tx inconclusive, KB-V1 cytotox inconclusive, HT1080NT lethal inconclusive, MCF10A rerep inconclusive
COc1ccc2c(c1)OC[C@H]1[C@H]2N2C(=O)c3cc(Cl)ccc3NC(=O)[C@@]2(C)[C@H]1c1ccccc1	SW480 rereplic inconclusive
CC(=O)n1c2ccccc2c2nc3ccccc3nc21	none
Cn1c2ccccc2c2ncn(CCC3=CCCCC3)c(=O)c21	KB-V1 cytotox 16µM, MCF10A rerep inconclusive
COc1ccc(S(=O)(=O)Nc2cc3c4c(oc3c3ccccc23)CCCC4=O)cc1	KB-3-1 tox 7.31µM, HT1080 IDH1KD tx 3.66µM, SW480 rereplic inconclusive, KB-V1 cytotox 5.17µM, HT1080NT lethal inconclusive, MCF10A rerep inconclusive
Cc1cc(C)n(CCC(=O)N/N=C/c2ccccc2O)n1	KB-3-1 tox inconclusive, KB-V1 cytotox 8.2µM
Cc1ccc(S(=O)(=O)c2cc3c(=O)n4ccccc4nc3n(CC3CCCO3)c2=N)cc1C (centres undefined)	HT1080 IDH1KD tx inconclusive, KB-V1 cytotox 4.6µM, HT1080NT lethal inconclusive
O=C(Nc1ccncc1)c1ccc(-c2ccccc2)cc1	KB-3-1 tox 23.1µM, SW480 rereplic inconclusive, MCF10A rerep inconclusive
COC(=O)c1cnc(Nc2nc(C(N)c3ccccc3Cl)cs2)nc1C(F)(F)F (centres undefined)	HT1080 IDH1KD tx inconclusive, HT1080NT lethal inconclusive (no result: SW480 rereplic, MCF10A rerep)
COc1cccc(/C=N/NC(=O)c2cccc([N+](=O)[O-])c2)c1OS(=O)(=O)c1ccccc1	KB-V1 cytotox 10µM
C(=C\c1nc(N2CCCC2)c2ccccc2n1)/c1ccccc1	KB-3-1 tox 23.1µM, HT1080 IDH1KD tx inconclusive, SW480 rereplic inconclusive, KB-V1 cytotox inconclusive, HT1080NT lethal 25.9µM, MCF10A rerep inconclusive
CCc1cccc(CC)c1NC(=O)CCS(=O)(=O)c1ccc(Br)s1	none (no result: HT1080 IDH1KD tx, SW480 rereplic, HT1080NT lethal, MCF10A rerep)
Cc1cc(F)ccc1NC(=O)C1CCN(C(=O)Nc2ccccc2)CC1	MCF10A rerep inconclusive
NC(c1csc(Nc2nncc3ccccc23)n1)c1ccccc1Cl (centres undefined)	HT1080NT lethal inconclusive (no result: SW480 rereplic, MCF10A rerep)
Cc1cccc(NS(=O)(=O)c2cc(C(=O)OC(C)C(=O)NCc3ccc4c(c3)OCO4)ccc2C)c1 (centres undefined)	KB-V1 cytotox 15µM
O=C(Nc1ccc2c(c1)OCO2)c1ccc2c(c1)OCO2	none
CCOc1ccccc1C(=O)N[C@H](C(=O)OCc1cc([N+](=O)[O-])cc2c1OCOC2)C(C)C	HT1080 IDH1KD tx inconclusive, KB-V1 cytotox 5.8µM
O=c1cc(NS(=O)(=O)c2ccccc2)nc(SCc2ccc(Cl)cc2)[nH]1	KB-V1 cytotox 16µM, MCF10A rerep inconclusive
CCOC(=O)[C@]12CCCC=C1N(Cc1ccc(Cl)cc1Cl)C(=O)[C@H](CC(=O)NCc1cccc(C(F)(F)F)c1)C2	KB-3-1 tox inconclusive, HT1080 IDH1KD tx inconclusive, KB-V1 cytotox 16.4µM, HT1080NT lethal 32.6µM (no result: SW480 rereplic, MCF10A rerep)
COC(=O)c1c(NC(=O)/C=C/c2ccc3c(c2)OCO3)sc(C)c1C	MCF10A rerep inconclusive
COC(=O)Nc1ccc(S(=O)(=O)N2CCCC(C(=O)Nc3cccnc3)C2)cc1 (centres undefined)	none
O=C(NNC(=O)c1cc(Cl)ccc1O)c1cccs1	HT1080 IDH1KD tx inconclusive, SW480 rereplic 21µM
N#Cc1c(N2CCOCC2)nc(-c2ccco2)c2c1CCCC2	SW480 rereplic inconclusive, MCF10A rerep inconclusive
COc1cc([N+](=O)[O-])cc(/C=N/NC(=O)C(C)Nc2cccc3ccccc23)c1O (centres undefined)	KB-3-1 tox inconclusive, HT1080 IDH1KD tx 18µM, SW480 rereplic inconclusive, KB-V1 cytotox inconclusive, HT1080NT lethal inconclusive, MCF10A rerep inconclusive
Cc1cccc(NC(=S)NC2CCCCCC2)c1C	KB-V1 cytotox 18.4µM
CC(=O)c1cccc(NC(=S)N2CCN(CCN3C(=O)c4cccc5cccc(c45)C3=O)CC2)c1	none

Screens (PubChem BioAssay)
